PubChem BioAssay (NCI)
Compounds without any hit were thinned out: in the full panel of roughly 83,000, 20% have a hit.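 How to read the values: 0–100, growth inhibition (40 = 60% inhibited); 0, no net growth; -100 to 0, cell death (-40 = 40% of starting cells died; -100 = all dead).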 Unmarked numbers belong to inactive results. The source made the active and inactive calls. How the source made its calls: active means growth percent below 10; inactive means the rest.

Test system: MALME-3M melanoma
Assay: NCI-60 one-dose screen, 48 h (100 = growth as untreated, 0 = no growth, -100 = all killed)
Conditions: 10 µM unless noted

In the case of `COc1cc2cc(C(=O)N3C[C@@H](CCl)c4c3cc(OC(=O)N(CCC(=O)N3CCN(C)CC3)C3CCCCC3)c3ccccc43)[nH]c2c(OC)c1OC`, the growth is reported as -97.6% (active).
For `O=C(N/N=C/c1ccsc1)c1[nH]c2ccc(Br)cc2c1-c1ccccc1`, the growth was -72.5% (active).
For `N/C(=N\c1nc2ccc([N+](=O)[O-])cc2s1)NC(=O)Nc1ccccc1Cl`, the growth was -17.1% (active).
In the case of `O=C(NN1C(=O)/C(=C/C=C/c2ccc([N+](=O)[O-])o2)SC1=S)c1ccncc1`, the growth is reported as -91.7% (active).
In the case of `CCOc1ccccc1[C@H]1C(C(=O)c2ccc(Cl)cc2)C2(N[C@@H]1c1ccccc1)C(=O)Nc1ccccc12` (stereo partly drawn), the growth is reported as -15.9% (active).
`O=C1CCC(N2C(=O)c3cccc(NCCCCCC(=O)N4CCN(c5ccc6nc7c(nc6c5C(F)(F)F)C(=O)c5ncccc5C7=O)CC4)c3C2=O)C(=O)N1` (stereo not drawn) was tested, and the growth was -99.3% (active).
With `COc1cc(/C=N/NC(=O)c2ccc(OCc3nc4ccc(C)cc4[nH]3)cc2)cc(OC)c1OC` the growth was 4.8% (active).
`Nc1cc(-c2c[nH]c3ccc(Br)cc23)nc2cc(-c3c[nH]c4ccccc34)nn12` was tested, and the growth was -88.1% (active).

Point of comparison: `CCOC(=O)c1ccc(NC(=S)NC(=O)c2cccc(NC(=O)c3ccc(C)cc3)c2)cc1`, growth 71.9%. Against it:
- Clc1ccc(Nc2nnc(-c3c[nH]c4ccccc34)o2)cc1 — higher, 78.8%
- Cc1ccc(S(=O)(=O)N(CCn2ccnc2[N+](=O)[O-])CCn2ccnc2[N+](=O)[O-])cc1 — higher, 111%
- Cc1ccc2nc(NC(=O)Nc3cccc(Cl)c3)sc2c1 — higher, 93.5%
- COc1ccc(/C=C/C(=O)c2ccc(S(=O)(=O)NCCNc3nc(N(C)C)nc(N4CCOCC4)n3)cc2)cc1 — higher, 97.5%
- Nc1nnc(CS(=O)(=O)c2ccccc2)s1 — higher, 94.1%
- CS(=O)(=O)c1ccc(-n2nc(C(=O)NCc3ccccc3)cc2-c2ccc(Cl)cc2)cc1 — higher, 112%
- Cc1cccc(NCC(=O)N2CCN(c3ncnc4c3cnn4-c3ccccc3)CC2)c1 — higher, 72.8%
- CCCCCCCOc1ccc(S(=O)(=O)Nc2ccc(C)c(F)c2C(=O)O)cc1 — higher, 91.3%
- O=C(NNC(=O)c1ccc(OCc2nc3ccc(Cl)cc3[nH]2)cc1)Nc1ccc(Cl)c(C(F)(F)F)c1 — lower, 45.7%
- OC(c1ccccc1)(c1ccccc1)C1CCN(c2ccc3nnc(Cl)n3n2)CC1 — lower, 26.8%
- COC(=O)c1cccc(Oc2ccc(NC(=O)Nc3cc(C(F)(F)F)ccc3F)cc2)c1 — higher, 77.7%
- CCCn1c(NC(=O)c2cccc(C(N)=O)c2)nc2cc(CN3CCCCC3)ccc21 — higher, 98%
- COC(=O)c1c(C(=O)OC)c2c3ccccc3c3ccccc3n2c1C(=O)C(F)(F)F — higher, 104%
- COc1ccc(N=Nc2c(N)nn3c(N)c(C#N)c(-c4ccccc4)nc23)cc1 — lower, 28.5%
- O=C(Nc1ccc(S(=O)(=O)N2CCCCC2)cc1)C(Cl)Cl — higher, 99.3%
- O=C1Nc2ccccc2/C1=C/C(=O)c1cc2ccccc2oc1=O — lower, 10.9%
- C/C(=N\Nc1ccc(C(=O)O)cc1)c1cnn(-c2cc(=O)[nH]c3ccc(C)cc23)c1C — higher, 83.3%
- CN(C)c1nc(NCCNS(=O)(=O)c2ccc(C(=O)/C=C/c3ccccc3)cc2)nc(N2CCOCC2)n1 — higher, 99.2%
- COc1cc(CNC(=O)C[C@H](C)CCC=C(C)C)ccc1OCc1cn(-c2ccc(Br)cc2)nn1 — higher, 85.4%
- COc1ccc(-n2c(NC(=O)N3CCN(C)CC3)c(C#N)c3ccccc32)cc1 — lower, 38.5%
- O=C(CSc1nc2sc3c(c2c(=O)n1-c1ccc(Cl)cc1)CCCC3)NNC(=O)c1ccc(Br)cc1 — lower, 69.2%
- COc1ccc2[nH]c(O)c(N=NC(=O)c3ccc4nc(-c5ccc(Cl)cc5)[nH]c4c3)c2c1 — lower, 33.4%
- CC(C)(C)C(=O)C1CC(C#N)=C2C=Cc3c(ccc4ccccc34)N21 (stereo not drawn) — higher, 102%
- COc1cc(NC(=O)C(C)C)ccc1C(=O)NC(=S)Nc1ccc(S(N)(=O)=O)cc1 — higher, 94.4%
- COc1c2c(c(Br)c3c1C(CCc1ccccc1)N(C)CC3)OCO2 (stereo not drawn) — lower, 63.7%
- COc1ccc(CCC2NCCc3c(Br)c4c(c(OC)c32)OCO4)cc1 (stereo not drawn) — lower, 23.4%
- O=CNc1ccc(-n2cnc3cc(-c4ccc(O)cc4)ccc32)cc1 — lower, 65.9%
- N#CCc1nnc(NC(=O)c2ccc(-n3c(=O)[nH]c4ccccc4c3=O)cc2)s1 — higher, 95.3%
- FC(F)(F)c1cc2c(Cl)ncnc2n1CCN1CCOCC1 — higher, 88.1%
